Test results reported in PubChem BioAssay (EPA / NIEHS).
Where “and” joins values, the source holds several entries; their conditions need not be identical. Identical values can stand only once. Calls of active or inactive are those of the source. The calls were made as follows: active = hit-call score of the fitted dose curve at least 0.9, where 1 is the maximum; inactive = score below 0.9.

Assay: BSK_IMphg_SRB: Viability Assessment in the BioMAP Diversity Plus: IMphg Assay (AID 2284292);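 also: measured one day after compound addition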
Details: primary human endothelial cells with macrophages
Procedure: BSK_IMphg is a cell-based, multiplexed-readout assay that uses venular endothelial cells and macrophages, a human vascular primary cell, with measurements taken at 24 hours after chemical dosing in a microplate: 96-well plate.BSK_IMphg_SRB is an assay component measured in the BSK_IMphg assay. It measures […] related to cell death using Sulforhodamine staining technology.Data from the assay component BSK_IMphg_SRB was analyzed at the endpoint, BSK_IMphg_SRB, in the positive analysis fitting direction relative to DMSO as the negative control and baseline of activity. Using a type of viability reporter, gain or loss-of-signal activity can be used to understand protein changes. To generalize the intended target to other relatable targets, this assay endpoint is annotated to the 'cell morphology' intended target family, where the subfamily is 'cell conformation'.
The levels of cell surface (or secreted, indicated by the prefix "s") biomarker endpoints were measured by ELISA. Overt cytotoxicity to cells in confluent adherent cultures (all systems other than the BT system) was assessed by measuring total protein levels using sulforhodamine B (SRB) staining in parallel cultures at the time of biomarker measurements, indicated as SRB endpoints. For proliferation assays for adherent cell types, individual cell types are cultured at sub-confluence and relative cell numbers quantified by SRB staining at time points optimized for each system (48 h: 3C and CASM3C systems; 72 h: BT and HDF3CGF systems; 96 h: SAg system). SRB was performed by staining cells with 0.1% SRB after fixation with 10% TCA and reading wells at 560 nm.Viability and proliferation of PBMC (T cells) was quantified by Alamar Blue reduction for the SAg and BT systems. For PBMC viability (referred to as PBMC Cytotoxicity within the assay endpoint names), cells were plated (75,000/well in a 96-well plate) and then chemical samples added for 1 h before addition of activators, SEB and TSST-1 (20 ng/mL final concentration each). Cells were incubated for 90 h. Then, Alamar Blue (20 uL/well) (Invitrogen, Cat DAL1100) was added for 6 h, and the plates were read with a fluorescence microplate reader at 546/580 nm (excitation/emission). For PBMC proliferation, cells were plated and activated as above but incubated for only 16 h prior to addition of Alamar Blue. Plates were read after 6 h.

| SMILES | outcome | AC50 |
| --- | --- | --- |
| FC(F)(F)C(F)(F)CNCC(F)(F)C(F)(F)F | inactive |  |
| O=S(=O)(OCC(F)F)C(F)(F)F | inactive |  |
| OCC(F)(F)C(F)(F)C(F)(F)F | inactive |  |
| OCC(F)(F)C(F)(F)C(F)(F)C(F)(F)C(F)(F)C(F)F | inactive |  |
| FC(F)(F)C(F)(F)C(F)(F)CI | inactive |  |
| FC(F)(F)C(F)(F)C(F)(F)C(F)(F)C(F)(F)C(F)(F)C(F)(F)I | inactive |  |
| FC(F)(F)C(F)(F)C(F)(F)C(F)(F)CCI | inactive |  |
| COC(=O)CCC(F)(F)C(F)(F)C(F)(F)C(F)(F)F | inactive |  |
| OCCCC(F)(F)C(F)(F)C(F)(F)F | inactive |  |
| O=C(O)C(F)(F)C(F)(F)C(F)(F)F | inactive |  |
| O=S(=O)(O)C(F)(F)C(F)(F)C(F)(F)C(F)(F)C(F)(F)C(F)(F)C(F)(F)F | inactive |  |
| O=C(O)C(F)(F)C(F)(F)C(F)(F)C(F)(F)C(F)(F)C(F)(F)C(F)(F)C(F)(F)C(F)(F)C(F)(F)C(F)(F)C(F)(F)C(F)(F)F | inactive |  |
| O=S(=O)(OCCOC(F)(F)F)C(F)(F)F | inactive |  |
| O=C(Cl)C(F)(F)C(F)(F)C(F)(F)C(F)(F)C(F)(F)C(F)(F)C(F)(F)C(F)(F)F |  | 54.8 µM (active) and 40 µM (active) and 47.8 µM (active) |
| FC(F)(F)C(F)(F)C(F)(F)C(F)(F)C(F)(F)C(F)(F)C(F)(F)C(F)(F)F | inactive |  |
| C=CC(=O)OCC(F)(F)C(F)(F)C(F)(F)C(F)(F)C(F)(F)C(F)(F)C(F)(F)F | inactive |  |
| O=C(O)C(F)(OC(F)(F)C(F)(OC(F)(F)C(F)(OC(F)(F)C(F)(F)C(F)(F)F)C(F)(F)F)C(F)(F)F)C(F)(F)F (stereo not given) | inactive |  |
| C=CC(=O)OCC(F)(F)C(F)(F)C(F)(F)C(F)(F)COC(=O)C=C | inactive |  |
| FC(F)(I)C(F)(F)C(F)(F)C(F)(F)I | inactive |  |
| O=C(O)C(F)(F)C(F)(F)C(F)(F)C(F)(F)F | inactive |  |

| SMILES | outcome | AC50 |
| --- | --- | --- |
| NC(=O)C(F)(F)C(F)(F)C(F)(F)C(F)(F)F | inactive |  |
| O=C(O)C(F)(F)C(F)(F)C(F)(F)C(F)(F)C(F)(F)C(F)(F)C(F)(F)C(F)(F)Cl |  | 56.6 µM (active) and 47.9 µM (active) |
| O=C(O)C=C(C(F)(F)F)C(F)(F)F | inactive |  |
| FC(F)(F)C(F)(F)C(F)(F)C(F)(F)C(F)(F)CCI | inactive |  |
| C=C(C)C(=O)OCC(F)(F)C(F)(F)C(F)(F)F | inactive |  |
| C=C(C)C(=O)OCCC(F)(F)C(F)(F)C(F)(F)C(F)(F)C(F)(C(F)(F)F)C(F)(F)F | inactive |  |
| O=P(O)(O)OCCC(F)(F)C(F)(F)C(F)(F)C(F)(F)C(F)(F)C(F)(F)F | inactive |  |
| O=C(O)C(F)(OC(F)(F)C(F)(OC(F)(F)C(F)(F)C(F)(F)F)C(F)(F)F)C(F)(F)F (stereo not given) | inactive |  |
| CCO[Si](CCC(F)(F)C(F)(F)C(F)(F)C(F)(F)C(F)(F)C(F)(F)F)(OCC)OCC | inactive |  |
| FC(F)(F)C(F)(F)C(F)(F)C(F)(F)C(F)(F)C(F)(F)CC1CO1 (stereo not given) | inactive |  |
| C=C(C)C(=O)OCC(F)(F)C(F)(F)C(F)(F)C(F)(F)C(F)(F)C(F)(F)C(F)(F)F | inactive |  |
| FC(F)(F)C(F)(F)C(F)(F)C(F)(F)C(F)(F)C(F)(F)C(F)(F)Br | inactive |  |
| O=C(O)C(F)(F)C(F)(F)OC(F)(F)F | inactive |  |
| O=C(O)C(F)(F)C(F)(F)C(F)(F)C(F)(F)C(F)(F)C(F)(F)C(F)(F)C(F)(F)C(F)(F)C(F)(F)C(F)(F)C(F)(F)F | inactive |  |
| FC1CC(F)(F)C(F)(F)C1(F)F (stereo not given) | inactive |  |
| FC(F)(F)C(F)(F)C(F)(F)C(F)(F)C(F)(F)C(F)(F)CCS | inactive |  |
| O=C(O)C(F)(F)C(F)(F)F | inactive |  |
| FC(F)(F)C(F)(F)C(F)(F)C(F)(F)C(F)(F)C(F)(F)C(F)(F)C(F)(F)CCS | inactive |  |
| O=C(CC(=O)C(F)(F)C(F)(F)F)C(F)(F)F | inactive |  |
| OCC(F)(F)C(F)(F)C(F)(F)C(F)(F)C(F)(F)C(F)(F)F | inactive |  |
